Data on six compounds can be found in PubChem BioAssay.

Calls of active or inactive are those of the source.

One experiment deals with Albumin (Bos taurus) (UniProt P02769). The experiment can be described thus: compounds binding labelled BSA control protein – biochemical, small-molecule microarray, Alexa647 label, 635/667 nm fluorescence, artefact control for SMM control protein annotation, profiling panel (AID 1118).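 Note: score merges 667 nm emission intensity and signal-to-noise per printed compound spot.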 The conditions noted are these: BSA-A647 binding, fluorescence 635 nm, higher = more signal.

The nature of experiment [1]: probe aXIP binding to arrayed compounds – biochemical, NeuroSMM set, 635/667 nm fluorescence, primary screen (AID 1119).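 Note: probe is the protein aXip251-270 applied at 1 µg/mL to compound-printed slides; binding of probe to printed compounds measured as 667 nm fluorescence plus signal to noise.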 The settings on record: small-molecule microarray, higher = more signal, called active from +8 up or from −8 down.
Experiment [2] can be described thus: probe aNOTCH3 binding on compound microarray – biochemical, small-molecule microarray, 635/667 nm fluorescence, primary screen (AID 1120).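 Note: probe is a biotin-tagged antibody raised against NOTCH3 rather than NOTCH3 protein; score merges spot fluorescence near 667 nm with spot signal to noise.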 The conditions noted are these: higher = more signal.
Experiment [3] can be described thus: probe aNOTCH2 binding on compound microarray – biochemical, small-molecule microarray, 635/667 nm fluorescence, primary screen (AID 1121).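 Note: score merges feature fluorescence read at 667 nm with its signal to noise.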 The settings on record: higher = more signal.
For experiment [4], the target named is Carbonic anhydrase 2 (Homo sapiens) (UniProt P00918). The experiment can be described thus: compounds binding carbonic anhydrase 2 – biochemical, small-molecule microarray, Alexa647-labelled CAII, profiling panel (AID 1122). The settings on record: CAII-A647 binding fluorescence, higher = more signal.
Experiment [5] can be described thus: COS7 lysate on small-molecule microarray, probe aHis, 635 nm (AID 1123).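 Note: z-score combines 667nm fluorescence intensity with signal-to-noise per printed compound spot.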 The settings on record: COS7 cell lysate, fluorescence, higher = more signal.
Experiment [6] is described as follows: probe aLAP1 signal on lysate-treated microarray – cell lysate, small-molecule microarray, COS7 lysate, primary screen (AID 1124).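 Note: lysate comes from COS7 cells expressing LAP1 and is applied at 0.3 µg/mL; score merges spot fluorescence near 667 nm with signal-to-noise over triplicate slides.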 The conditions noted are these: probe aLAP1, fluorescence, higher = more signal.
Another experiment concerns Sam68 (KHDRBS1). The experiment can be described thus: compounds binding KHDRBS1 protein – biochemical, small-molecule microarray, 635 nm fluorescence, primary screen (AID 1125).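 Note: score merges 667 nm channel intensity with signal to noise over triplicate slides.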 The settings on record: higher = more signal.
For experiment [7], the system named is Chordin-like protein 2 (CHRDL2). The experiment can be described thus: compounds binding chordin-like 2 – biochemical, small-molecule microarray, 635 nm fluorescence, primary screen (AID 1126).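 Note: printed compound slides probed with Chrdl2 protein at 4 µg/mL for 1 h at 4 C; score merges 667 nm emission intensity with signal to noise over three replicate slides.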 The conditions noted are these: fluorescence 635 nm, higher = more signal.
Experiment [8] has as its target Concanavalin-A (Canavalia ensiformis) (UniProt P02866). The experiment in a line: compounds binding concanavalin A lectin – biochemical, small-molecule microarray, Alexa647 label, 635 nm, artefact control for SMM control protein annotation, primary screen (AID 1127).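 Note: z combines 667 nm emission intensity with signal-to-noise across three replicate slides.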 The conditions noted are these: ConA-A647 binding fluorescence, higher = more signal.
Experiment [9] in a line: compounds binding Alexa647 anti-His antibody – biochemical, small-molecule microarray, 635 nm fluorescence, artefact control for SMM control protein annotation, primary screen (AID 1128).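 Note: score merges feature fluorescence with signal-to-noise for each printed compound spot.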 The settings on record: higher = more signal.
Experiment [10] relates to Human papillomavirus type 1a E7 protein (residues 1-88). The experiment can be described thus: HPV1a E7 small-molecule binders, primary screen, biochemical, small-molecule microarray, residues 1-88, 635 nm (AID 1129). The conditions noted are these: small-molecule microarray binding, fluorescence 635 nm; higher = more signal.
Experiment [11] deals with Focal adhesion kinase 1 (Homo sapiens) (UniProt Q05397). The experiment can be described thus: PTK2 protein binding on printed compound slides – biochemical, small-molecule microarray, 635/667 nm fluorescence, BSA, DTT, primary screen (AID 1130).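 Note: composite of spot emission at 667 nm and signal to noise over triplicate slides.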 The conditions noted are these: 635 nm fluorescence, higher = more signal.
Experiment [12] deals with Fibrinogen (Alexa647-labelled). The experiment in a line: Alexa647-fibrinogen binding to printed small molecules – biochemical, small-molecule microarray, 635/667 nm fluorescence, artefact control for SMM control-protein annotation, profiling panel (AID 1131).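 Note: z-score merges 667 nm fluorescence with per-spot signal-to-noise over triplicate slides.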 The settings on record: fibrinogen-A647 binding fluorescence, higher = more signal.
Experiment [13] concerns the target Follistatin (Homo sapiens) (UniProt P19883). The experiment can be described thus: FST protein binding to printed compounds – biochemical, small-molecule microarray, 635/667 nm fluorescence, primary screen (AID 1132). The conditions noted are these: 635 nm fluorescence, higher = more signal.
Experiment [14] concerns the target Fibroblast growth factor 2 (Homo sapiens) (UniProt P09038). The experiment can be described thus: basic fibroblast growth factor binding to printed compounds – biochemical, small-molecule microarray, 635/667 nm fluorescence, primary screen (AID 1133). The settings on record: FGF2, fluorescence 635/667, higher = more signal.
Experiment [15] in a line: JC-1 mitochondrial potential readout, lung cancer cells – cell-based, A549, JC-1 fluorescence, basal, 24 h, 100 nL, profiling panel (AID 1138).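 Note: A549 lung adenocarcinoma cells under basal conditions with no added stimulus; test concentration not given here.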 The settings on record: higher = more signal.
In the next experiment the test system is Lefty1. The experiment in a line: Lefty1 protein binding to printed compounds – biochemical, small-molecule microarray, 635/667 nm fluorescence, primary screen (AID 1139). The conditions noted are these: fluorescence 635/667, higher = more signal.
Experiment [16] relates to wheat germ agglutinin (Triticum aestivum), Alexa647-labelled. The experiment in a line: Alexa647-WGA lectin binding to printed small molecules – biochemical, small-molecule microarray, 635/667 nm fluorescence, artefact control for SMM control-protein annotation, profiling panel (AID 1140).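 Note: score merges 667 nm feature emission with signal to noise over triplicate slides.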 The settings on record: WGA-A647 binding, 635 nm fluorescence, higher = more signal.

The target in experiment [17] is Luciferin 4-monooxygenase (Photinus pyralis) (UniProt P08659). The experiment in a line: inhibition of purified Photinus pyralis luciferase – biochemical, luminescence, purified enzyme, 2006 set, primary screen (AID 1141).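 Note: cell-free assay with purified firefly luciferase at 100 ng per well in PBS; test concentration not given here.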 The settings on record: purified firefly luciferase, SteadyGlo luminescence, 30 min; higher = more signal, called active from +8 up or from −8 down.
Luciferin 4-monooxygenase (Photinus pyralis), sequence (P08659 whole entry, looked up): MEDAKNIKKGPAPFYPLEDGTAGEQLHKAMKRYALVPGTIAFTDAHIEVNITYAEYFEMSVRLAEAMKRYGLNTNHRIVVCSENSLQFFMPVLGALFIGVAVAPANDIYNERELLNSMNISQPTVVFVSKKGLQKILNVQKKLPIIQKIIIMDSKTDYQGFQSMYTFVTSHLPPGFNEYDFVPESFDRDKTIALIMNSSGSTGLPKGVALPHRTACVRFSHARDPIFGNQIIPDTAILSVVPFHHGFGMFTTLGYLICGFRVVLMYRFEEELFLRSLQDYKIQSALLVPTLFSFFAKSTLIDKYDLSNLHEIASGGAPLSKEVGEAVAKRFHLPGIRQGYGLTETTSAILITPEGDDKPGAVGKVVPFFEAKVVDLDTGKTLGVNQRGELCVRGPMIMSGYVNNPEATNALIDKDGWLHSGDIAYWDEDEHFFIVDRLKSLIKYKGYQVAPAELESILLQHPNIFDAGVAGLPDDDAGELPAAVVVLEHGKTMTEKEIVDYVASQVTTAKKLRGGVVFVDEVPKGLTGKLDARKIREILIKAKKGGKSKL

Concanavalin-A (Canavalia ensiformis), sequence (P02866 whole entry, looked up): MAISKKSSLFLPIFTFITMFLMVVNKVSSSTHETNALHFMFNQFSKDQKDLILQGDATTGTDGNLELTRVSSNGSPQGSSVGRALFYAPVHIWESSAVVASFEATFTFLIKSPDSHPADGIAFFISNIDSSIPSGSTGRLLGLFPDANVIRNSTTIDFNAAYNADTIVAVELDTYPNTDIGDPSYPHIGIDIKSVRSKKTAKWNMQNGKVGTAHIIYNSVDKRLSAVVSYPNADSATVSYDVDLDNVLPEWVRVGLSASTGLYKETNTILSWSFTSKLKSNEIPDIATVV
Albumin (Bos taurus), sequence (P02769 whole entry, looked up): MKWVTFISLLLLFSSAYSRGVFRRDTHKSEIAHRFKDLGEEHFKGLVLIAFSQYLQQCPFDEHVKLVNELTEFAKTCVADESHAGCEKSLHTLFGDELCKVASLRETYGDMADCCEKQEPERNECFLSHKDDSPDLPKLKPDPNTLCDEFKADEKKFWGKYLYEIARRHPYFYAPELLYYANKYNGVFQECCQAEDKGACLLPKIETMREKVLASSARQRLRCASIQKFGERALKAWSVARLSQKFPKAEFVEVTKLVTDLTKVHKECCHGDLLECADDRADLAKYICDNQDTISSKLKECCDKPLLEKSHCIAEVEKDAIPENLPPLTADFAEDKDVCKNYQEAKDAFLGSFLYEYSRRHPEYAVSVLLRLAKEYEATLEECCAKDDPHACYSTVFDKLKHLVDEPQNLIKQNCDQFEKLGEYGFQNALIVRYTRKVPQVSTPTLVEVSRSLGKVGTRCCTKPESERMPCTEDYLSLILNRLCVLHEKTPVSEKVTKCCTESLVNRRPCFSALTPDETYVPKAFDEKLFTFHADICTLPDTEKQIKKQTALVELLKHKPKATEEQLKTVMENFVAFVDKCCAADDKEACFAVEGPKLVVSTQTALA
Fibroblast growth factor 2 (Homo sapiens), sequence (P09038 whole entry, looked up): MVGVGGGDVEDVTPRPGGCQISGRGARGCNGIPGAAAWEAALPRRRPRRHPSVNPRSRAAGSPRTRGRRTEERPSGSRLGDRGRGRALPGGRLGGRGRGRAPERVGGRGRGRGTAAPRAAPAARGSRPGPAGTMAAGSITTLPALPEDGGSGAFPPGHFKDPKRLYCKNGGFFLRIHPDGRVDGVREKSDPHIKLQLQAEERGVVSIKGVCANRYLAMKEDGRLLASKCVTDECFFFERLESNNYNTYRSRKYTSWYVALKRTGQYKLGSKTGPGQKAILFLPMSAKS
Focal adhesion kinase 1 (Homo sapiens), sequence (Q05397 whole entry, looked up): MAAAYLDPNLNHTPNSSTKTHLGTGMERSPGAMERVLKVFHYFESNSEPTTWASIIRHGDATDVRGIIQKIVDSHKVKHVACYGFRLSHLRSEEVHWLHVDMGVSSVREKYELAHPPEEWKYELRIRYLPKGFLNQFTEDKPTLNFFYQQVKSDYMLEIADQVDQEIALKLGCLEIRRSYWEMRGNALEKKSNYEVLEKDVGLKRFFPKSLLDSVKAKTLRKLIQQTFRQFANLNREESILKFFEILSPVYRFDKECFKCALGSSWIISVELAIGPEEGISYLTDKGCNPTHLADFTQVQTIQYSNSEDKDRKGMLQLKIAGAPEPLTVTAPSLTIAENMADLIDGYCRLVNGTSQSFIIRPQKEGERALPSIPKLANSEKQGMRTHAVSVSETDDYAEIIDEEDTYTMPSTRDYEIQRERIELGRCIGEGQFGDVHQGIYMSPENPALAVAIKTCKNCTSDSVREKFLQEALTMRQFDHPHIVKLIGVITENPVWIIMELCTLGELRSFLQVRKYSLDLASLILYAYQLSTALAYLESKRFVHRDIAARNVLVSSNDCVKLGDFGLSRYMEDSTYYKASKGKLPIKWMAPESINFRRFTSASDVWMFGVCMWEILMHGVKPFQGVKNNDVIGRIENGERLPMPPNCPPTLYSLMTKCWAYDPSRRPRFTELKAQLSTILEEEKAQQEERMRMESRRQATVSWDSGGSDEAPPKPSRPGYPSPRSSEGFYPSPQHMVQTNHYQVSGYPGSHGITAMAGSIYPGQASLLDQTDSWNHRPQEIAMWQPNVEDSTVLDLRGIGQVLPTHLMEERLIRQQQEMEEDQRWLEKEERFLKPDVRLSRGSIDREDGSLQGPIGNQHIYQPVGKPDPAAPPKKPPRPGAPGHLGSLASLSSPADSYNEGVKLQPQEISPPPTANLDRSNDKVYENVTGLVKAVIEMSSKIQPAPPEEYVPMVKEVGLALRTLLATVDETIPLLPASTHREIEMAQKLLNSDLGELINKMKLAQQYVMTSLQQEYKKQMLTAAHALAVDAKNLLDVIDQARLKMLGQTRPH
Follistatin (Homo sapiens), sequence (P19883 whole entry, looked up): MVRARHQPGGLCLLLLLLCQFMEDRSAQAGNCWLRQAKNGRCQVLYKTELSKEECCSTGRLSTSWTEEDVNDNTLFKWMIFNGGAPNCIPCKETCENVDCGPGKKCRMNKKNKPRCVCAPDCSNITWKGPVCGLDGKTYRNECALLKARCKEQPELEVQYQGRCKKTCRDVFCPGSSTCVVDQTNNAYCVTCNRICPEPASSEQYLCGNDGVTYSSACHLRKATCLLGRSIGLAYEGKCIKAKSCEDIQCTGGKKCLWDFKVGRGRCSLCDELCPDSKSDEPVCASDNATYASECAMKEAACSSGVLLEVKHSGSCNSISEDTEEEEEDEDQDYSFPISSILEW

As for `COCCOC(=O)N1C(=O)[C@@]2(c3ccccc31)[C@H](c1ccccc1OCCO)N1[C@H](c3ccccc3)[C@H](c3ccccc3)OC(=O)[C@H]1[C@@H]2C(N)=O`, the composite z-score in the experiment with Albumin (Bos taurus) was 0.856; in experiment [2], -0.0324; in experiment [3], -0.181; in experiment [4], 0.565; in experiment [5], 2.36; in experiment [6] it was 1.01. The composite z-score came out at 1.3 in the experiment with Sam68 (KHDRBS1); 0.651 in experiment [7]; 1.18 in experiment [8]; 1.93 in experiment [9]; 1.18 in [10]; 0.502 in experiment [11]. Also, the composite z-score in [12] came to 0.955; in experiment [13] it was 1.4; in [14], 1.57; in the experiment on Lefty1 it was 1.01; in experiment [16], 0.64. For the same compound, in experiment [1], the composite Z-score is 1.26 (inactive). Further, the z-score in experiment [15] was -0.206; in [17], 0.0559 (inactive).

In the case of `COC(=O)C(CC#Cc1ccc2c(c1)[C@]1(C(=O)N2)[C@H](c2ccc(OCCO)cc2)N2[C@H](c3ccccc3)[C@H](c3ccccc3)OC(=O)[C@H]2[C@@H]1C(=O)N1CCN(c2ncccn2)CC1)C(=O)OC`, the composite z-score with Albumin (Bos taurus) worked out at 0.621; in experiment [2], 0.176; in experiment [3], 0.0296; in [4] it was 0.62; in experiment [5], 1.71; in experiment [6], 0.832. The composite z-score was 1.3 in the experiment on Sam68 (KHDRBS1); 0.441 in experiment [7]; 1.16 in experiment [8]; 1.92 in [9]; 1.21 in experiment [10]; -0.528 in experiment [11]. In addition, the composite z-score in experiment [12] was 0.993; in [13], 1.37; in [14] it was 1.35; in the experiment on Lefty1 it was 0.857; in experiment [16], 1.04. The composite Z-score in [1] is 0.434 (inactive). In addition, the z-score is -1.56 in experiment [15] and -0.195 (inactive) in experiment [17].

As to `CN(C)C(=O)[C@@]1(CCC(=O)OC(C)(C)C)N=C(c2ccc(OCCCO)cc2)O[C@H]1c1ccccc1CN=[N+]=[N-]`, the composite z-score with Albumin (Bos taurus) is 1; in experiment [2], -0.0111; in experiment [3], -0.0206; in experiment [4] it was 0.825; in experiment [5], 3.22; in [6], 0.626. Also, the composite z-score with Sam68 (KHDRBS1) was 1.29; in [7], -0.409; in [8], 0.613; in experiment [9], 2.38; in experiment [10], 1.17; in [11] it was 0.821. Besides, the composite z-score was 1.01 in [12]; 1.29 in [13]; 0.512 in [14]; -0.597 in the experiment on Lefty1; 1.05 in [16]. Further, the composite Z-score in experiment [1] is -0.181 (inactive). Further, the z-score was 0.123 in experiment [15] and -0.659 (inactive) in experiment [17].

For `C=C[C@@H](OC)[C@H](OC(=O)Nc1ccc(OC)cc1)c1ccc(OC)c(O)c1`, the composite z-score with Albumin (Bos taurus) is -0.787; in [2] it was -0.246; in experiment [3], -0.203; in [4], 0.415; in [5] it was 1.36; in [6] it was 0.0218. The composite z-score is -0.853 with Sam68 (KHDRBS1); -0.96 in [7]; -0.613 in experiment [8]; 0.122 in experiment [9]; -1.06 in experiment [10]; -0.384 in experiment [11]. For the same compound, the composite z-score is -1.1 in experiment [12]; 0.0112 in experiment [13]; -0.685 in [14]; -0.396 in the experiment with Lefty1; -0.0358 in experiment [16]. Also, the composite Z-score in [1] is 0.43 (inactive). The z-score in experiment [15] was 0.232; in experiment [17], -0.737 (inactive).

On to `COCCOC(=O)N1C(=O)[C@@]2(c3cc(C#CCC(C(=O)OC)C(=O)OC)ccc31)[C@H](c1ccc(O)cc1)N1[C@H](c3ccccc3)[C@H](c3ccccc3)OC(=O)[C@H]1[C@@H]2C(=O)NC[C@H](O)c1ccccc1`, for which the composite z-score was 0.781 in the experiment with Albumin (Bos taurus); -0.196 in experiment [2]; -0.14 in experiment [3]; 0.63 in experiment [4]; 2.2 in experiment [5]; 0.588 in [6]. The composite z-score was 0.296 with Sam68 (KHDRBS1); -0.282 in experiment [7]; 1.07 in experiment [8]; 0.135 in [9]; 1.19 in experiment [10]; 0.933 in experiment [11]. The composite z-score in experiment [12] is 0.8; in experiment [13], 1.11; in experiment [14], -0.011; in the experiment with Lefty1 it was 0.222; in experiment [16], 1.03. The composite Z-score in experiment [1] is 0.7 (inactive). Further, the z-score in experiment [15] was -0.236; in experiment [17], 1.04 (inactive).

For the compound `O=C1C2C=CC(C(O)c3ccco3)N(Nc3ccccc3)C2C(=O)N1c1ccccc1` (stereo not given), the composite z-score is 0.507 with Albumin (Bos taurus); -0.153 in experiment [2]; -0.141 in [3]; 0.757 in [4]; 0.467 in [5]; -0.102 in experiment [6]. Also, the composite z-score in the experiment on Sam68 (KHDRBS1) is -0.161; in experiment [7] it was -0.727; in experiment [8], -0.222; in experiment [9], -0.317; in experiment [10], 0.556; in experiment [11] it was -0.0201. Further, the composite z-score in experiment [12] is -1.58; in experiment [13] it was -0.118; in experiment [14] it was -1.21; with Lefty1, -0.907; in [16], 0.46. For the same compound, the composite Z-score in experiment [1] was 0.0089 (inactive). In addition, the z-score was 1.9 in experiment [15] and 1.06 (inactive) in experiment [17].
